# The full data set covers some 7,900 targets. This sample favours those with a hit. About 0.6% of all pairs of compound and target were hits.
# Compound: C/C(=N\NC(=O)C1=CC(=CC=C1)S(=O)(=O)N2CCOCC2)/C3=C(C=CC(=C3)Cl)O
# Assay: log2 fold change, soluble protein after heating vs DMSO (PISA); higher = thermal stabilisation; K562 cells, 10 uM, 30 min; active = over 0.2 and 3.5 SD of the protein, either way, in both replicates (recomputed)
# How it was run: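 Soluble protein was defined as the supernatant after 21,000xg for 90 min. It came from K562 cells at 2×10^6 cells/mL given 10 μM compound for 30 min, heated in aliquots for 3 min across 48°C-58°C, pooled, and extracted in PBS with 0.5% NP-40 at 4°C, and was quantified by TMTpro 16plex LC-MS/MS with equalised channel sums. Thermal stability against control samples, from duplicates, is reported as log2 fold change.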
# Chain of UniProt Q9Y5B8 (Q9Y5B8 whole entry, looked up): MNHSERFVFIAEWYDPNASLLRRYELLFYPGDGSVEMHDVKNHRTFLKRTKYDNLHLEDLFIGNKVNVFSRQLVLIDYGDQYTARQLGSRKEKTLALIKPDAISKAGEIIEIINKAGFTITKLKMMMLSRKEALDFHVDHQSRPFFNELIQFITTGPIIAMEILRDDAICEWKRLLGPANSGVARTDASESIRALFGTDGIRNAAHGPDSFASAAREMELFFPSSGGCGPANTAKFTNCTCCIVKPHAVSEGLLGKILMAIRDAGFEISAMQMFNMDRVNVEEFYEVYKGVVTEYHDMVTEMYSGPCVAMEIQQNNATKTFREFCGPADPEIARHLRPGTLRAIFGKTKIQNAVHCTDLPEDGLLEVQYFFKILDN
# Chain of UniProt Q9Y2X3 (Q9Y2X3 whole entry, looked up): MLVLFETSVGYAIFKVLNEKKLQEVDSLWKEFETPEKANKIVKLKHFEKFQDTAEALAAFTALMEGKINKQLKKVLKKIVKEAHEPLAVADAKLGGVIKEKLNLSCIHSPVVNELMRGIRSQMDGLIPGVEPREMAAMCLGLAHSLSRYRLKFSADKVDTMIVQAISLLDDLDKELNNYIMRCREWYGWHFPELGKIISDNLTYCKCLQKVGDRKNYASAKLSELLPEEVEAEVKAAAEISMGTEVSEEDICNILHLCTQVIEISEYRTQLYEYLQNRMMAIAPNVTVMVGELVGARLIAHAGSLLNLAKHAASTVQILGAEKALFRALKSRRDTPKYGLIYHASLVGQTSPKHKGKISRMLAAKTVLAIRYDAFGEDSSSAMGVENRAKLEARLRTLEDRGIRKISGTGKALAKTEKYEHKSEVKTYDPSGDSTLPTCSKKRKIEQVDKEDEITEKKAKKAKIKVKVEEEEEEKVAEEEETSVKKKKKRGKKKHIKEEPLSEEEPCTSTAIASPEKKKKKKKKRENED
# Chain of UniProt O60361 (O60361 whole entry, looked up): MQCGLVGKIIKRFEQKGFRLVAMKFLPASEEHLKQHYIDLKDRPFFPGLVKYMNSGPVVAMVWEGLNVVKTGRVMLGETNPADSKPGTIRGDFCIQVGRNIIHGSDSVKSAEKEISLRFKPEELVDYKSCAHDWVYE
# Chain of UniProt P17568 (P17568 whole entry, looked up): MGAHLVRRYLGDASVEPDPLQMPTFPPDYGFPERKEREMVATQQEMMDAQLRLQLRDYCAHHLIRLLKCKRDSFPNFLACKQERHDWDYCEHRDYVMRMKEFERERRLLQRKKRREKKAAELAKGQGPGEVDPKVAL
# Chain of UniProt Q92686 (Q92686 whole entry, looked up): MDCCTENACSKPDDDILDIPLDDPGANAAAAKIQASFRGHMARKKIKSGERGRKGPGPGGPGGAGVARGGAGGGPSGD
# Chain of UniProt Q12769 (Q12769 whole entry, looked up): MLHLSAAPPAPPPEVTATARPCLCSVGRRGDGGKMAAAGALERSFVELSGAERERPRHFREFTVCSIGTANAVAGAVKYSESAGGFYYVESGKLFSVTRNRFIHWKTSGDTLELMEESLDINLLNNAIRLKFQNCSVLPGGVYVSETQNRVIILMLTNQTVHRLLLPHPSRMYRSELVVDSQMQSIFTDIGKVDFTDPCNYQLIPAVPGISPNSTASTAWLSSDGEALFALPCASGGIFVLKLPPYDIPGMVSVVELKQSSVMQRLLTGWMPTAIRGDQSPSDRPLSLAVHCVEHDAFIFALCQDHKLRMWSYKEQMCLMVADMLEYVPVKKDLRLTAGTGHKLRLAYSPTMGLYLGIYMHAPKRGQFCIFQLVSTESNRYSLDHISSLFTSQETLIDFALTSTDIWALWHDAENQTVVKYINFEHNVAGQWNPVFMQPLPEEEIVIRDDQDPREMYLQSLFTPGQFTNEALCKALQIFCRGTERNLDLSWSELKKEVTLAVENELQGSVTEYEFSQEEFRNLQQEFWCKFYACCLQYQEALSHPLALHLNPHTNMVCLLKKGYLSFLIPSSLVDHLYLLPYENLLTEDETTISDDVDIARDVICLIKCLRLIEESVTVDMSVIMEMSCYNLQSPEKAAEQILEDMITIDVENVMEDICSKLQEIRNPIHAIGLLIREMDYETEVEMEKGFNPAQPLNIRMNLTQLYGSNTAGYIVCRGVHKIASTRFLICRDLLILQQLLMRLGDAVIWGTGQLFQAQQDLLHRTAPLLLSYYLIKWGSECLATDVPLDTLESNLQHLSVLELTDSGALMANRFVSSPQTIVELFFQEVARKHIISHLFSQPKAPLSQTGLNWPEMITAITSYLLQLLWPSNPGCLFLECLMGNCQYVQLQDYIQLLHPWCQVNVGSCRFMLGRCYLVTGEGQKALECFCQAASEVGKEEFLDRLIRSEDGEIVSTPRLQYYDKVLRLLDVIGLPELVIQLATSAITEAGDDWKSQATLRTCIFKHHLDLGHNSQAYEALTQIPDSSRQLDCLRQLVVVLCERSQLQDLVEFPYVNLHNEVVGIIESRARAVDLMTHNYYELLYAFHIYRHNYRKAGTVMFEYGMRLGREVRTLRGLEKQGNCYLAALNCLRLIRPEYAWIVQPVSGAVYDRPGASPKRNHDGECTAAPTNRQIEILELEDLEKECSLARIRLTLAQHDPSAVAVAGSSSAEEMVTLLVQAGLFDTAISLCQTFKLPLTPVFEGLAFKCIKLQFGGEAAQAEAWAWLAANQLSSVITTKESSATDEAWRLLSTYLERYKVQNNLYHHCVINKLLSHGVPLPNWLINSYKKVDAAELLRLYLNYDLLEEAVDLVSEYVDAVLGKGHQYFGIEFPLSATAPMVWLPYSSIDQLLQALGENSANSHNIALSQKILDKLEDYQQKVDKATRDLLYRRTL
# Chain of UniProt Q9BSU3 (Q9BSU3 whole entry, looked up): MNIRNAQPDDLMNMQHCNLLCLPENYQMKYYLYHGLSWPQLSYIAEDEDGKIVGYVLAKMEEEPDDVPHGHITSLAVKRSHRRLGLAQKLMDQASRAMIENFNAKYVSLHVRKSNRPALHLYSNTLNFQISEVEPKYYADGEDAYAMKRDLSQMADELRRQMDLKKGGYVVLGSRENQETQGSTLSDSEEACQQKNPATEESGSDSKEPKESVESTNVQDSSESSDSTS
# Chain of UniProt P20585 (P20585 whole entry, looked up): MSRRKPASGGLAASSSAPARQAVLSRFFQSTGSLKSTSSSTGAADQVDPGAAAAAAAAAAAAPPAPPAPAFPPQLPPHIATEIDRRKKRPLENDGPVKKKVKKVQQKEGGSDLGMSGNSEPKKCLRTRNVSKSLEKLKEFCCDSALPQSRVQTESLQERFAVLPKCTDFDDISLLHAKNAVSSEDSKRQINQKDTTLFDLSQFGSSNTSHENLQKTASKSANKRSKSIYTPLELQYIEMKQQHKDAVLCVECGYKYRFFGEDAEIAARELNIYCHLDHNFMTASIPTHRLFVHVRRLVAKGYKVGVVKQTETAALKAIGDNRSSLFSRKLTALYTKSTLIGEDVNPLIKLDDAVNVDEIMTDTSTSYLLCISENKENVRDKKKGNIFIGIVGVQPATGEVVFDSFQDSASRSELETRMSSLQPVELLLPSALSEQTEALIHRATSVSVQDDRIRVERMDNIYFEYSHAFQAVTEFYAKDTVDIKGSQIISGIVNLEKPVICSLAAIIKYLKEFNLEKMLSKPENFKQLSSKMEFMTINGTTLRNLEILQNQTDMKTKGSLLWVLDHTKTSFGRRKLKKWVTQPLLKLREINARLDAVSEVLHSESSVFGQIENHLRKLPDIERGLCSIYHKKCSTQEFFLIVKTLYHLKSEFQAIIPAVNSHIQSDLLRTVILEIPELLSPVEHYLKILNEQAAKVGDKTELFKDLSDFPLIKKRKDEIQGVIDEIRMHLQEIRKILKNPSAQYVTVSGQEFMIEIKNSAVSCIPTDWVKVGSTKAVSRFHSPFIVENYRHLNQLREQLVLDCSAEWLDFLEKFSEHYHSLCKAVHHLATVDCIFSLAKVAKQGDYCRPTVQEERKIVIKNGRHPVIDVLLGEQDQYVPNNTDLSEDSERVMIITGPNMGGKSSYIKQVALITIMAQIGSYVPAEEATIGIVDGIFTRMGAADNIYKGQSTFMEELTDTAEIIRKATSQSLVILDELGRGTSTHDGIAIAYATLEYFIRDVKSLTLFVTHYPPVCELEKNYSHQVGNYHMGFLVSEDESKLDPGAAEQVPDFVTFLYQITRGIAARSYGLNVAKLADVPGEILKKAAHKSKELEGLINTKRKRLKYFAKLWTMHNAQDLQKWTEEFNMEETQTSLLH
# Chain of UniProt Q8N6M0 (Q8N6M0 whole entry, looked up): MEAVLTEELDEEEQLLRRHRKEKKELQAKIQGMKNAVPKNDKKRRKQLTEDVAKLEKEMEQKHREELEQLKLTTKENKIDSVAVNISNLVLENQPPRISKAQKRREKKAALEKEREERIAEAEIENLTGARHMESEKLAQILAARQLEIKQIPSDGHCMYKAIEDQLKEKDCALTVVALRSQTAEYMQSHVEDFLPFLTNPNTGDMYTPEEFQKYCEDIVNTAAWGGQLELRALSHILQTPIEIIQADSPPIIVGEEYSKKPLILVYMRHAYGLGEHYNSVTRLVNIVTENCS
# Chain of UniProt Q9Y6R0 (Q9Y6R0 whole entry, looked up): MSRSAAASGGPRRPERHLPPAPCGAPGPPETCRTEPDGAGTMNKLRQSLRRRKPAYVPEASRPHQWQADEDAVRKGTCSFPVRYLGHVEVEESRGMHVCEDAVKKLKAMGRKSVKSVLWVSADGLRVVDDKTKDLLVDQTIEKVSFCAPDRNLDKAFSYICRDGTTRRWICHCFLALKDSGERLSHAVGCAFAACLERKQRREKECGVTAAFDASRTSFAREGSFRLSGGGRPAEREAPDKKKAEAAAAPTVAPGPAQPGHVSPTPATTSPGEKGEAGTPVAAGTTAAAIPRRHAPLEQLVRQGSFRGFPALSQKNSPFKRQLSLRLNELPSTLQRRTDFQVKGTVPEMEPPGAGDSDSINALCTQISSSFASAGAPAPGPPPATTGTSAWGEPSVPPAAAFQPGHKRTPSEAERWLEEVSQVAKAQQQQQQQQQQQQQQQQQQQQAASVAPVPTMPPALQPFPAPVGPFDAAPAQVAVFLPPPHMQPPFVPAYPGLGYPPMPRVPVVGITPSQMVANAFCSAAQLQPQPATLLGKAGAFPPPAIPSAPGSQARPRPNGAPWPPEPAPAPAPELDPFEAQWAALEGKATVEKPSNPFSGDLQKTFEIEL
row,Target,log2 fold change
1,NDUFB7 (UniProt P17568),0.015 (inactive)
2,MRPL50 (UniProt Q8N5N7),-0.033 (inactive)
3,NOP58 (UniProt Q9Y2X3),0.001 (inactive)
4,MRPS31 (UniProt Q92665),0.001 (inactive)
5,NME7 (UniProt Q9Y5B8),0.058 (inactive)
6,NUMBL (UniProt Q9Y6R0),0.021 (inactive)
7,NME2P1 (UniProt O60361),0.012 (inactive)
8,OTUD6B (UniProt Q8N6M0),0.117 (inactive)
9,NDUFA4 (UniProt O00483),0.002 (inactive)
10,NUP160 (UniProt Q12769),0.022 (inactive)
11,MTHFS (UniProt P49914),0.062 (inactive)
12,NELFB isoform 2 (UniProt Q8WX92),0.151 (inactive)
13,NISCH (UniProt Q9Y2I1),0.1 (inactive)
14,MRPS16 (UniProt Q9Y3D3),0 (inactive)
15,NCAPH (UniProt Q15003),0.09 (inactive)
16,NELFA (UniProt Q9H3P2),0.231 (inactive)
17,MSL1 (UniProt Q68DK7),-0.603 (active)
18,MSH3 (UniProt P20585),0.031 (inactive)
19,NRGN (UniProt Q92686),0.086 (inactive)
20,NEU1 (UniProt Q99519),-0.05 (inactive)
21,NUCKS1 (UniProt Q9H1E3),-0.098 (inactive)
22,NMRAL1 (UniProt Q9HBL8),-0.118 (inactive)
23,MTOR (UniProt P42345),0.041 (inactive)
24,NAA11 (UniProt Q9BSU3),-0.012 (inactive)

# — the supplement of paper PMC10849652
